NALP1 yeast inh – blocks the NALP1 inflammasome reconstituted in yeast; S. cerevisiae NALP1/ASC/caspase-1 growth, X-gal OD620, 72 h; inhibition, % at 10 µM; 280,000 tested, 0.61% active; in the data active = inhibition mostly above about 24%, no sharp cut-off; inactive = mostly below about 32%
HSF1 activator – increases HSF-1 driven luciferase reporter signal. 300,000 tested, 1.7% active. activation, % at 9 µM. NIH3T3-HGL HSF-1 luciferase reporter, MG132, 8 h; 100% = twice DMSO control signal;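 active = mean replicate activation of at least 50% with a set share of replicates each reaching 50%; inconclusive = only one of those two conditions met; inactive = mean below 50% and too few replicates reaching it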;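 note: 0% = median of the neutral control wells and 100% = twice that signal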
p-CIP stab down – lowers stability of the mouse p/CIP coactivator protein | Q05BA5 | F442A p/CIP-EGFP cells, EGFP fluorescence, 16 h | decrease of EGFP signal, % at 10 µM | 290,000 tested, 0.01% active | AID 1984;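 active = EGFP signal decrease of at least 30% at 10 µM or well 3 SD below plate mean, unless failing retest; inactive = the rest, including hits failing retest or dose response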
Hsp70 activator – Hsp70 transcriptional activation, primary screen; HeLa Hsp70 promoter luciferase reporter, luminescence; scaled: vehicle 0, proteasome-inhibitor control 100%; activation, % at 10 µM; 200,000 tested, 0.04% active;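 active = activation above the mean across all tested compounds plus 3 SD, cutoff set per campaign, cut at about 5.5% in these data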;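 note: 100% = MG132 at 30 µM as the positive control and 0% = DMSO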
HSF1 inh – HSF1 inhibition | NIH3T3-HGL HSE-luciferase, MG132-induced, luminescence 8 h; hits give low values | AID 2098 | 300,000 tested, 0.77% active | activity change, negative = inhibition, % at 7.5 µM (by protocol);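 active = more than half of replicate wells show activity change below -50%, luminescence cut by over half; inconclusive = some wells, but at most half, below -50%; inactive = no replicate well below -50%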;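 note: luciferase reports HSF-1 transcriptional activity via heat shock element; 0% = median of DMSO wells and -100% = zero luminescence signal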
HSP90 inh – inhibitors of HSP90 luciferase refolding in rabbit reticulocyte lysate; luciferase refolding luminescence, 3 h; inhibition, % at 5.6 µM; 290,000 tested, 0.91% active; AID 1789;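 active = inhibition above the screen-wide mean plus 3 SD, computed separately per campaign, cut at about 16% in these data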;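 note: 0% = DMSO wells and 100% = 60 µM geldanamycin wells; inhibitors lower the luminescence because luciferase stays unfolded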
* hit, by the source's call; ? = inconclusive; · = no result shown. Hits are enriched below; roughly 3.8% of the tested compounds scored in any of these assays.

SMILES	NALP1 yeast inh	HSF1 activator	p-CIP stab down	Hsp70 activator	HSF1 inh	HSP90 inh
O=C1C(C=Nc2ccccc2O)=C(O)c2ccccc21	-10.7	36.2	0.9	0.3	14.5	16.5*
CC(=O)N1C(C)(C)CC(=NOS(=O)(=O)c2ccccc2)CC1(C)C	22.5	·	-1.8	0.4	·	-0.8
CC1CN(C(=S)NC(=O)C2CCCCC2)CC(C)O1 (stereo not drawn)	27.0	52.0*	0.7	-0.1	12.5	2.4
COc1ccc(OC)c(-n2nnnc2SCC(=O)NCc2ccc3c(c2)OCO3)c1	·	-76.7	-9.4	0.0	-71.9*	-1.9
CC1Cc2cc(/C(O)=C3/C(=O)C(=O)N(CCCN4CCOCC4)C3c3ccc(C(C)C)cc3)ccc2O1 (stereo not drawn)	21.3	37.4	-5.1	·	2.2	0.2
COc1cc(OC)cc(C(=O)N(CCCN2C(=O)c3cccc4cccc(c34)C2=O)c2cccc(OC)c2)c1	17.5	59.4*	-7.0	-0.2	37.0	-0.9
Cc1cccc(C(C#N)c2ccc(Cl)nn2)c1 (stereo not drawn)	6.0	73.9*	-9.5	-0.1	24.9	0.0
Cc1cc(N/C=C/C(=O)c2ccccc2)ccc1Br	9.9	23.4	-7.0	·	8.3	1.9
Oc1ccc(F)c2cccnc12	2.7	7.7	-6.8	0.1	9.0	1.4
COc1c([N+](=O)[O-])c(=O)oc2ccccc12	37.9	-78.9	-8.1	-0.2	-72.4*	-2.9
COC(=O)c1ccc(-c2nc3cc(Cl)c(N)cc3s2)cc1	15.7	-65.0	-15.7	0.2	-56.7*	8.8
N#Cc1ccc(Sc2ccccn2)c([N+](=O)[O-])c1	3.4	3.9	-8.2	·	-3.8	1.4
O=C(CN(C(=O)c1csnn1)c1ccccc1C(F)(F)F)NC1CCCCC1	10.7	-18.3	-3.6	·	-0.1	-5.1
Cc1c(OCC(=O)NCCN2CCOCC2)ccc2c1oc(=O)c1ccccc12	4.3	-7.2	-6.8	·	2.8	-3.8
CC(=O)N1c2ccccc2CCc2ccc([N+](=O)[O-])cc21	8.7	47.2	-4.5	·	16.0	4.8
COCCN(CC(=O)NC1CCCCC1)C(=O)/C=C/C(=O)c1ccc(OC)cc1O	-7.0	-85.3	-0.1	0.1	-83.5*	-1.9
Cc1ccc(/C=C/C(=O)Nc2ccccc2C(N)=O)cc1	35.5	59.1*	-0.8	-0.1	17.8	2.3
COCCCn1c(-c2ccco2)nc2ccccc2c1=O	11.7	-73.5	-10.9	0.4	-67.9*	7.8
CN1C(=O)C(C)(C)c2cc(S(=O)(=O)N3CCC(C(=O)NCc4ccc(F)cc4)CC3)ccc21	5.1	2.7	-15.0	·	-0.5	3.4
CC(C)(c1ccccc1)c1ccc(OCCCN2CCNCC2)cc1	21.5	56.1*	-19.1	0.4	20.7	-1.8
COc1ccc(NC(=O)CSc2c3c(nc4cc(Cl)ccc24)CCCC3)cc1OC	25.3	127.5*	-11.1	-0.3	74.2	2.7
O=c1c2ccccc2nnn1CSc1ccccc1	40.3	85.7*	-2.1	-0.2	43.7	12.4
CCCCNc1cc(NC(C)=O)cc2cc(OC)c(OC)cc12	-34.6	76.3*	-5.8	-0.2	59.2	2.1
Cc1ccc(N/N=C(\C#N)C(=N)N2CCCCCC2)cc1	-0.9	47.8	10.4	-0.1	24.7	4.8
CC(=O)Nc1ccc(C(=O)OCC(=O)c2ccc(C)c([N+](=O)[O-])c2)cc1	-2.3	58.3*	-8.3	-0.3	19.6	-2.1
SMILES	NALP1 yeast inh	HSF1 activator	p-CIP stab down	Hsp70 activator	HSF1 inh	HSP90 inh
CCCCCCSc1cccc(-c2nc3ccc(Cl)cn3c2NCc2ccccc2)c1	·	-9.7	·	·	5.2	·
O=C(NCc1ccco1)c1ccc(Oc2ccccc2)cc1	40.0*	29.9	7.2	-0.3	-2.7	11.7
COc1cccc(C(=O)CSc2nccn2C)c1	7.8	39.5	-4.9	·	27.0	2.1
C=CCOc1ccc(-c2nc3c(c(=O)[nH]c(=O)n3Cc3ccccc3)n2CCCOC)cc1	14.3	63.4*	7.6	·	18.9	1.4
CC(C)(C)C(=O)COC(=O)c1ccccc1O	37.1*	-37.6	-6.3	-0.2	-15.9	7.3
C[C@]12CC[C@@H]3c4cc(O)c(O)cc4CC[C@H]3[C@@H]1CC[C@@H]2O	4.0	85.4*	-0.5	0.1	55.1	-2.6
O=C(NCc1ccccn1)c1cc(-c2ccccc2)nc2ccccc12	23.3	2.2	7.9	-0.2	-1.9	-2.1
Cc1nc(NC(=O)CSc2nc(N)cc(N)n2)sc1C	10.5	41.3	-16.7	·	18.3	-2.7
N/C(=N\c1nc2ccccc2o1)NC(=O)c1ccccc1Br	19.7	16.0	-11.9	·	10.3	0.4
CC(Oc1cccc(Br)c1)C(=O)N1CCCN(C)CC1 (stereo not drawn)	1.6	-3.7	-3.3	·	-3.9	0.3
Cc1scc(C(=O)NCc2ccco2)c1-c1ccccc1	-1.4	63.5*	-6.4	0.3	28.3	2.7
C=C(C)Cn1c(SCC(=O)N/N=C/c2c(O)ccc3ccccc23)nc2ccccc2c1=O	10.1	-10.7	3.1	-0.1	-4.1	-2.0
COC(=O)N1C(=O)[C@@](c2ccccc2)(C2CCCCC2)N1C(=O)OC	22.5	?	-6.4	·	35.1	2.6
CCOC(=S)SCC(=O)Nc1nc(C)c(C)s1	·	235.7*	-1.6	·	163.6	-1.3
C/C(CC(=O)Nc1ccc2c(c1)OCO2)=N\NC(=O)c1ccccc1N	1.2	59.4*	3.0	·	40.9	-1.3
CCS(=O)(=O)c1ccc(N=Nc2ccc(O)c3ncccc23)c(OC)c1	12.0	-56.8	5.2	-0.5	-59.9*	3.6
CN(C(=O)c1ccc(OC2CCN(Cc3ccccn3)CC2)cc1)C1CCCCC1	1.8	-64.0	-15.7	·	-52.0*	4.7
O=C(CCc1nc2cccnc2n1Cc1ccccc1)N1CCOCC1	36.3*	-4.8	12.9	-0.3	0.9	-4.0
COCCn1c(N)c(N(Cc2ccccc2)C(=O)c2ccc(C#N)cc2)c(=O)[nH]c1=O	-5.9	55.3*	6.2	-0.2	12.8	-2.6
O=C(/C(=C(\[O-])c1ccccc1)[n+]1ccc2ccccc2c1)c1ccc([N+](=O)[O-])cc1	16.2	-71.5	-2.3	-0.1	-64.2*	0.0
OC(CNCc1ccc(Cl)cc1)C(F)(F)F (stereo not drawn)	-2.9	-2.9	-3.1	0.0	0.9	-2.3
CCC1(C)Cc2nc3[nH]c(=S)n(-c4ccccc4)c(=O)c3cc2CO1 (stereo not drawn)	21.0	17.9	-8.5	-0.4	-3.9	1.6
Nc1cc(-c2nn[nH]n2)ccc1F	12.2	-5.8	-6.7	-0.4	1.5	-1.1
CN(Cc1ccccc1)C(=S)NC(=O)c1ccccc1	20.8	27.7	-1.3	0.0	2.5	1.8
CCCCNCCOCCOc1ccc(Cl)cc1Br	51.7*	23.8	-5.2	-0.1	7.0	3.7
CCOC(=O)/C=C/C(=O)Nc1ccc(S(=O)(=O)N(C)c2ccccc2)cc1	0.2	67.4*	-2.8	-0.3	43.7	5.4
